Bioassay records from PubChem BioAssay.
An excerpt weighted towards active compounds, which were near 32% of everything screened.
CYP2C9 inhib: blockers of cytochrome P450 2C9 activity – biochemical, luminescence, ADME assay, primary screen; CYP2C9 Supersomes, luciferin-H conversion; inhibition, % at 5 µM; hit rate 20% among 96,000;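 active means blocking of liver enzyme CYP2C9 beyond about 50% at 5 µM, limit read from the data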
CYP2C9 activ: human CYP2C9 activators, primary screen, biochemical, luminescence. activation factor at 5 µM. Cytochrome P450 2C9 (Homo sapiens), P11712. recombinant CYP2C9, luciferin-H conversion; stronger effect = higher value; factor 1 = untreated enzyme, 0 = blocked. hit rate 1.4% among 96,000;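 active means activation factor of 2 or more for CYP2C9 at a 5 µM dose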;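 further: 0 = sulfaphenazole-blocked wells and 1 = vehicle-only wells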
PostGolgi yeast: phenotypic screen on post-Golgi transport, primary screen; post-Golgi transport phenotypic cell assay; inhibition, % at 10 µM; AID 739, 2007; hit rate 0.9% among 98,000;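 further: yeast cells grown in 1536-well plates; yeast grown about 18 h at 30C before absorbance read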
CYP2C19 inhib: blockers of cytochrome P450 2C19 activity – biochemical, luminescence, ADME assay, primary screen; P33261; hit rate 21% among 96,000; CYP2C19 Supersomes, luciferin-H EGE luminescence, 30 min; inhibition, % at 5 µM;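 active means CYP2C19 inhibition above a set limit at 5 µM in the primary screen, cut at about 50% in these data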;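 further: plate controls were negative control wells for no effect and 2.5 mM tranylcypromine positive control for full effect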
Target sequence (P33261 whole entry, looked up): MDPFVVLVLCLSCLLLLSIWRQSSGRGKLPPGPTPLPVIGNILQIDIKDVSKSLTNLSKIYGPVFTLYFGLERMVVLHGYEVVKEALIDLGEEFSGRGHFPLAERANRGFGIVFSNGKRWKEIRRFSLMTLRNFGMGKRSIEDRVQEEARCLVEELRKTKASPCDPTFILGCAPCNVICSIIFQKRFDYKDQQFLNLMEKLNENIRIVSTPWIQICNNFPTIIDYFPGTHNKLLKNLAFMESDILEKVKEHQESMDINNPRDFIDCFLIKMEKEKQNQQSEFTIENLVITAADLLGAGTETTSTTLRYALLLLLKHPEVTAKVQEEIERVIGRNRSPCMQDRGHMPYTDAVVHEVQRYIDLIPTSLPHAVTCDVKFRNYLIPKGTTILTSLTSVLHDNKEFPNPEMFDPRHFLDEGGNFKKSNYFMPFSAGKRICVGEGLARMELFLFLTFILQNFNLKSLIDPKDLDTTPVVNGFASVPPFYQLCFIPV
CYP2C19 act: human CYP2C19 activators, primary screen, biochemical, luminescence | 96,000 tested, under 10 active | activation factor at 5 µM | recombinant CYP2C19, luciferin-H EGE luminescence; stronger effect = higher value; 0 = fully inhibited enzyme, 1 = untreated enzyme | AID 1025, 2008 | Cytochrome P450 2C19 (Homo sapiens), P33261;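 active means activation factor of at least 2 at 5 µM in the primary screen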;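 further: 0 = wells with 2.5 mM tranylcypromine and 1 = vehicle-only wells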
PostGolgi ctrl: growth inhibition of yeast control strain, primary screen, counter-screen for post-Golgi transport modulator project; efflux-deficient yeast background strain, growth absorbance A615, 16 h; inhibition, % at 10 µM; hit rate 5% among 98,000; AID 738, 2007
* = called active by the depositor; x = no result shown. Unless noted, no stated cut-off is given here; in the data, active means inhibition above about 30%; inactive means the rest.

SMILES | CYP2C9 inhib | CYP2C9 activ | PostGolgi yeast | CYP2C19 inhib | CYP2C19 act | PostGolgi ctrl
CN(C(=O)COc1cc(=O)n(C)c2ccccc12)c1ccc(Br)cc1 | 67* | 0.3 | -6 | 8 | 0.9 | 12
CCOC(=O)c1[nH]c(C)c(C(=O)NC2CCCC2)c1C | 35 | 0.6 | 1 | 54* | 0.5 | 17
CCOC(=O)c1c(C)nc2sc(C(=O)Nc3ccc(OC)cc3)c(N)c2c1-c1ccc(OC)cc1 | 85* | 0.1 | -4 | 81* | 0.2 | 15
COc1ccccc1S(=O)(=O)Cc1ccc(C(=O)NCc2cccnc2)o1 | 30 | 0.7 | -1 | 23 | 0.8 | -1
COc1cccc(CNn2c(-c3cccc(C)c3)nc3ccccc3c2=O)c1O | 44 | 0.6 | -1 | 80* | 0.2 | 47*
O=C(COC(=O)CSCC(=O)N1CCCCC1)NCc1ccc(F)cc1 | 4 | 1 | -2 | 51* | 0.5 | 4
Cc1cccc(N2CCN(C(=O)C(Cc3ccccc3)n3cccc3)CC2)c1C (stereo not given) | -14 | 1.1 | -3 | 28 | 0.7 | 14
CCCCOc1ccc(-c2nnn(CC(=O)NCCc3c[nH]c4ccccc34)n2)cc1 | 49 | 0.5 | -15 | 10 | 0.9 | 22
CCC(C(=O)NCc1ccco1)N(C(=O)CNS(=O)(=O)c1ccccc1)c1ccc(OC)cc1 (stereo not given) | 10 | 0.9 | -2 | 34 | 0.7 | -4
O=C(Cn1c(C(=O)N2CCc3ccccc3C2)cc2sccc21)c1ccccc1 | 64* | 0.4 | -2 | 69* | 0.3 | 28
CSc1nnc(C)c(/C=C/Nc2ccc(Cl)cc2)n1 | 57* | 0.4 | 9 | 30 | 0.7 | 20
Cc1ccccc1-n1c(Cn2c(=O)sc3ccccc32)nnc1SCC(=O)NCC1CCCO1 (stereo not given) | 50* | 0.5 | 5 | 15 | 0.9 | -6
O=C(O)c1ccc(Cn2cc(Cl)cn2)cc1 | 6 | 0.9 | -3 | 14 | 0.9 | 1
Cc1ccccc1NC(=O)CN(c1ccc(F)cc1)S(C)(=O)=O | 7 | 0.9 | 7 | 33 | 0.7 | 9
COc1ccc(S(=O)(=O)N2CCC(C(=O)NCCc3ccccc3)CC2)cc1OC | -36 | 1.4 | -1 | 6 | 0.9 | 12
O=C(NCCCn1ccnc1)c1cccc(S(=O)(=O)N2CCCCCC2)c1 | 100* | 0 | 14 | 95* | 0 | 3
COc1ccc(-c2nc(C)ncc2-c2csc(C)n2)c(O)c1 | 11 | 0.9 | -6 | 54* | 0.5 | 8
O=C(NCc1ccco1)c1ccccc1Nc1ccc(F)cc1 | 67* | 0.3 | -5 | 89* | 0.1 | 32*
O=C(NCC(c1cccs1)N1CCOCC1)c1ccco1 (stereo not given) | 36 | 0.6 | -8 | 44 | 0.6 | 2
O=S1(=O)CCN2C=C(Br)C=C(Br)C2=N1 | -2 | 1 | -8 | 3 | 1 | 1
COc1ccc(S(=O)(=O)N2CCCCC2)cc1C(C)C | 22 | 0.8 | -5 | 31 | 0.7 | 6
C=CCc1ccccc1OCC(CN1CCCCC1)OC(C)=O (stereo not given) | 0 | 1 | 6 | 53* | 0.5 | 14
CCCc1cc(=O)oc2cc(C)c3c(C)coc3c12 | 30 | 0.7 | -18 | 53* | 0.5 | 9
CCn1c(SCC(=O)NCc2ccc3c(c2)OCO3)nnc1-c1cccs1 | 77* | 0.2 | 1 | 4 | 1 | -10
CCCCC(CC)C1OCC(CN2CCCC2)O1 (stereo not given) | -1 | 1 | -4 | 17 | 0.8 | 2
SMILES | CYP2C9 inhib | CYP2C9 activ | PostGolgi yeast | CYP2C19 inhib | CYP2C19 act | PostGolgi ctrl
CC(=O)CC(C)(C)n1nnc(-c2ccccc2)n1 | 12 | 0.9 | -9 | 62* | 0.4 | 7
CCCCCCN1CC(O)=C(c2nc3ccccc3[nH]2)C1=N | 90* | 0.1 | -6 | 59* | 0.4 | 14
COc1cccc(C(=O)N(C)c2nnc(-c3ccncc3)s2)c1 | 89* | 0.1 | 16 | 100* | 0 | 1
CC(C(=O)NC(=O)NC1CCCCC1)N1CCN(c2ccccn2)CC1 (stereo not given) | 57* | 0.4 | 5 | 25 | 0.7 | 5
Cc1ccc(/C=N/NC(=S)NC(C)C)o1 | -11 | 1.1 | 14 | 51* | 0.5 | -1
O=C(COc1cc(=O)n2c(n1)SCCC2)c1ccccc1 | -1 | 1 | 8 | 26 | 0.7 | 17
O=C(Nc1ccc2oc(=O)ccc2c1)c1ccco1 | 23 | 0.8 | 15 | 24 | 0.8 | 4
CC(=O)c1cccc(NC(=O)C2CCCN(S(=O)(=O)c3cccc4cccnc34)C2)c1 (stereo not given) | -15 | 1.2 | -3 | 30 | 0.7 | 1
CCCCn1c(SCc2nc3ccccc3s2)nc2cc(S(N)(=O)=O)ccc21 | 73* | 0.3 | -2 | 17 | 0.8 | 3
O=C(CN1C(=O)CCS(=O)(=O)c2ccccc21)NCc1ccc2c(c1)OCO2 | 2 | 1 | 4 | 90* | 0.1 | -1
Cc1cc(Br)ccc1NC(=O)CN1C(=O)CCC1=O | 17 | 0.8 | 4 | 12 | 0.9 | 2
NC(=O)NC(Cc1ccccc1)C(=O)Nc1ccc(S(N)(=O)=O)cc1 (stereo not given) | -9 | 1.1 | 5 | -1 | 1 | -10
Cc1cc(NC(=O)C2CC=CCC2C(=O)O)no1 (stereo not given) | -24 | 1.2 | 13 | -24 | 1.2 | 3
COc1ccccc1-c1nnc(SCC(=O)Nc2ccc(Cl)cc2Cl)o1 | 38 | 0.6 | 1 | 46 | 0.5 | 8
COC(=O)Cn1nc(-c2ccc(C)c(S(=O)(=O)N(C)C)c2)c2ccccc2c1=O | 59* | 0.4 | 22 | 20 | 0.8 | 11
CCOc1ccccc1C1N(c2ccc(OC)cc2)C(=O)C2CCCN21 (stereo not given) | 14 | 0.9 | -2 | 8 | 0.9 | 34*
O=C(CN1CCN(S(=O)(=O)c2ccc(Br)cc2)CC1)Nc1ccc(F)cc1 | -36 | 1.4 | 4 | 26 | 0.7 | 7
CCC(OC(=O)c1ccco1)C(=O)NCc1ccc(C)cc1 (stereo not given) | 28 | 0.7 | 4 | 23 | 0.8 | 2
Cc1ccc(C(=O)Nc2c(C)cc(-c3ccc(Cl)cc3)oc2=O)cc1 | 39 | 0.6 | 11 | -4 | 1 | -7
CCOc1ncccc1C(=O)OCC(=O)c1c(N)n(C)c(=O)n(C)c1=O | -34 | 1.3 | 2 | -5 | 1 | 8
O=C(c1cn(-c2ccccc2)nc1-c1cccs1)N1CCN(c2ccccc2)CC1 | 98* | 0 | -1 | 96* | 0 | 44*
COc1ccc(C)cc1S(=O)(=O)N1CCN(Cc2ccccc2)CC1 | 90* | 0.1 | -5 | 96* | 0 | -4
CCCCCCCCn1c(=O)c(C(=O)OCC)c(O)c2ccccc21 | 78* | 0.2 | 0 | 42 | 0.6 | 7
